# Laboratory results as given in PubChem BioAssay.
# Where “and” joins values, the source holds several entries; their conditions need not be identical. Equal entries are not always repeated. Records with an inconclusive call do not appear. Calls of active or inactive are those of the source.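 Rule for the calls, unless noted: active = normalized viability below 100% at a tested concentration; inactive = the rest.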
# How the values were obtained:
# [1] = kinase inhibitors against Plasmodium liver-stage infection, cell-based, known kinase inhibitor set, luminescence, hepatoma host viability (AID 624392; call rule not given here;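 note: infected cells incubated roughly two days before readout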); conditions: Plasmodium liver stage in hepatoma cells, luciferase luminescence, concentration not given here; liver cell % of control: measured here: host liver cell viability; parasite % of control: stronger effect = lower value
# [2] = modulators of glucocorticoid suppression of NF-kB, cell-based, luciferase, IL-1B stimulus, dexamethasone (AID 624486; call rule not given here;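 for percent of negative control (+Dex): 100% = mean signal of vehicle control wells on the plate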); conditions: NF-kB luciferase reporter, IL-1B + dexamethasone, luminescence; percent of negative control (+Dex): actives lie on both sides, concentration not given here; z-score: measured here: IL-1B alone, no Dex
# [3] = kinase inhibitors altering Pseudomonas killing of worms, whole organism (AID 651566; call rule not given here;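 note: tested at 14 µM; sign flipped so higher z means a lower ratio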); conditions: C. elegans killed by P. aeruginosa, survival ratio
# [4] = activators of macrophage pro-inflammatory response, cell-based, murine, luminescence (AID 652131; call rule not given here); conditions: murine macrophage pro-inflammatory reporter, stronger effect = higher value
# [5] = target: Cellular tumor antigen p53 (Homo sapiens) (UniProt P04637); assay: kinase inhibitors altering GFP-p53 stability in HPV16-positive cells, imaging, known kinase inhibitor set, EGFP/DsRed ratio (AID 1053116; call rule not given here;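 note: cells exposed to compounds for 24 h at 37 °C before reading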); conditions: stronger effect = higher value; EGFP object count: measured here: GFP-p53 positive objects count
# [6] = IRF3 reporter activation in THP-1 macrophages, cell-based, PMA-stimulated THP-1, luminescence (AID 1053176; call rule not given here); conditions: PMA-differentiated THP-1, IRF3 reporter luminescence; stronger effect = higher value
# [7] = growth inhibition of DIPG glioma cells, dose response, cell-based, SU-DIPG-XVII, MIPE5.0, CellTiter-Glo, qHTS (AID 1347060; cut-off not given, nearly all actives have AC50 up to about 26 µM;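 for AC50: cells exposed to compound for 48 hours before viability readout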); conditions: SU-DIPG-XVII viability, CellTiter-Glo ATP luminescence
# [8] = growth inhibition of DIPG glioma cells, dose response, cell-based, SU-DIPG-XIII, MIPE4.0, CellTiter-Glo, qHTS (AID 1347061; cut-off not given, nearly all actives have AC50 up to about 37 µM;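 note: cells exposed to compound for 48 hours before readout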); conditions: SU-DIPG-XIII viability, CellTiter-Glo ATP luminescence
# [9] = growth inhibition of DIPG glioma cells, dose response, cell-based, JHH-DIPG-1, MIPE4.0, CellTiter-Glo, qHTS (AID 1347062; cut-off not given, nearly all actives have AC50 up to about 27 µM;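 for AC50: cells exposed to compound for two days before readout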); conditions: JHH-DIPG-1 viability, CellTiter-Glo ATP luminescence
# [10] = growth inhibition of DIPG glioma cells, dose response, cell-based, SU-DIPG-IV, MIPE4.0, CellTiter-Glo, qHTS (AID 1347063; cut-off not given, nearly all actives have AC50 up to about 30 µM;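 note: compound exposure lasted 48 hours before the viability readout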); conditions: SU-DIPG-IV viability, CellTiter-Glo ATP luminescence
# [11] = viability loss in pontine glioma line – cell-based, SU-DIPG-XXV, MIPE5.0, CellTiter-Glo, qHTS, dose response (AID 1347065; cut-off not given, nearly all actives have AC50 up to about 26 µM;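 note: cells exposed to compound for 48 hours before ATP readout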); conditions: CellTiter-Glo ATP luminescence
# [12] = SU-DIPG-VI glioma cell viability, MIPE4.0 library, CellTiter-Glo luminescence, qHTS (AID 1347066; cut-off not given, nearly all actives have AC50 up to about 30 µM;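 note: cells exposed to compound for 48 hours before readout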); conditions: CellTiter-Glo ATP luminescence
# [13] = SU-DIPG-XXV glioma cell viability, MIPE5.0 library, qHTS (AID 1347068; cut-off not given, nearly all actives have IC50 up to about 30 µM)
# [14] = modifiers of HSF1 nuclear foci, imaging, Selleck Cancer Library (AID 1347162; in the data active = plate-normalised HSF1 focus index below about 0.46); conditions: human cells, at 10 µM; SSMD: measured here: HSF1 foci SSMD mean; cell count: measured here: cell number; plate-normalised HSF1 focus index: stronger effect = lower value
# [15] = survival rescue of mitochondrial mutant cells in low glucose, primary screen, MELAS cybrids, Rieske KO mouse fibroblasts, CellTiter-Glo (AID 1508586;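 active = mean z-score across replicates of 1.96 or higher in either the MELAS or the Rieske mutant cell line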;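 note: z relative to plate mean and SD of compound and empty wells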)
# [16] = ovarian cancer cell viability with rucaparib, profiling panel, oncology-focused library, rucaparib conditional (AID 1508598); conditions: patient-derived ovarian cancer cells, CellTiter-Glo viability, 144 h, stronger effect = lower value
# [17] = viability rescue of complex I mutant cybrids, primary screen, cell-based, galactose medium, ATP luminescence (AID 1645843;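 active = z-score of at least 1.8 in each of two replicates, scored against plate mean and spread of sample wells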;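 note: positive z means more ATP and so rescue of galactose-driven cybrid death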); conditions: complex I mutant cybrid cells, 72 h, stronger effect = higher value
# [18] = JHH-DIPG-1 glioma cell viability, MIPE5.0 library, CellTiter-Glo luminescence, qHTS (AID 1347067; cut-off not given, nearly all actives have AC50 up to about 26 µM;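 note: cells exposed to compound for 48 hours before readout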); conditions: JHH-DIPG-1 glioma viability, CellTiter-Glo ATP luminescence
# [19] = MELAS cybrid survival, CellTiter-Glo 48 h, stronger effect = higher value
# [20] = Rieske KO mouse fibroblast survival, CellTiter-Glo 72 h
# Sequence of Cellular tumor antigen p53 (Homo sapiens) (P04637 whole entry, looked up): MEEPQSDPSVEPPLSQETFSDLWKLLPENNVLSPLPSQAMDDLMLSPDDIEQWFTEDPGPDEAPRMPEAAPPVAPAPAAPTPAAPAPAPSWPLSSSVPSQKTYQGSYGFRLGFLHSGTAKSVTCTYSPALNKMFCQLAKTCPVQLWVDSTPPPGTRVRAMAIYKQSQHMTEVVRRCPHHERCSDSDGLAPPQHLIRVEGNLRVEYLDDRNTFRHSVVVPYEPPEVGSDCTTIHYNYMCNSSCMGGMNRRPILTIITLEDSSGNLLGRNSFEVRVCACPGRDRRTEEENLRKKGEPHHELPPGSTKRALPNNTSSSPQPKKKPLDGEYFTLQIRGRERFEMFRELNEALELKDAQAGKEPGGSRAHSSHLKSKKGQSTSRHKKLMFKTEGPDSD
smiles,measurement,setting,value
NC(=O)c1ccc(-c2nc(-c3ccc4c(c3)OCO4)c(-c3ccccn3)[nH]2)cc1,liver cell % of control,[1],92.1%
same,parasite % of control,[1],99.9% (inactive)
same,percent of negative control (+Dex),[2],92% (inactive)
same,z-score,[2],0.215
same,z-score,[3],-0.47 (inactive)
same,z-score,[4],5.36 (inactive)
same,EGFP object count,[5],5.5
same,EGFP/DsRed ratio,[5],0.161 (inactive)
same,fraction signal,[6],-0.007 (inactive)
same,outcome,[7],inactive
same,outcome,[8],inactive
same,outcome,[9],inactive
same,outcome,[10],inactive
same,outcome,[11],inactive
same,outcome,[12],inactive
same,outcome,[13],inactive
same,SSMD,[14],0.986
same,cell count,[14],7590
same,plate-normalised HSF1 focus index,[14],1.06 (inactive)
same,z-score,[15]; [19],-0.87 (inactive) and -0.497 (inactive)
same,z-score,[15]; [20],-0.512 and 0.389
same,viability,"[16]; at 0.000305 µM, OCI-C5x cells, with rucaparib 10 µM, 100% = cells with rucaparib alone",134% (inactive)
same,viability,"[16]; at 0.000305 µM, OCI-C5x cells, without rucaparib",138% (inactive)
same,viability,"[16]; at 0.000305 µM, OCI-P5x cells, with rucaparib 20 µM, 100% = cells with rucaparib alone",116% (inactive)
same,viability,"[16]; at 0.000305 µM, OCI-P5x cells, without rucaparib",105% (inactive)
same,viability,"[16]; at 0.00122 µM, OCI-C5x cells, with rucaparib 10 µM, 100% = cells with rucaparib alone",135% (inactive)
same,viability,"[16]; at 0.00122 µM, OCI-C5x cells, without rucaparib",143% (inactive)
same,viability,"[16]; at 0.00122 µM, OCI-P5x cells, with rucaparib 20 µM, 100% = cells with rucaparib alone",110% (inactive)
same,viability,"[16]; at 0.00122 µM, OCI-P5x cells, without rucaparib",103% (inactive)
same,viability,"[16]; at 0.00488 µM, OCI-C5x cells, with rucaparib 10 µM, 100% = cells with rucaparib alone",139% (inactive)
same,viability,"[16]; at 0.00488 µM, OCI-C5x cells, without rucaparib",135% (inactive)
same,viability,"[16]; at 0.00488 µM, OCI-P5x cells, with rucaparib 20 µM, 100% = cells with rucaparib alone",108% (inactive)
same,viability,"[16]; at 0.00488 µM, OCI-P5x cells, without rucaparib",99.5% (active)
same,viability,"[16]; at 0.0195 µM, OCI-C5x cells, with rucaparib 10 µM, 100% = cells with rucaparib alone",136% (inactive)
same,viability,"[16]; at 0.0195 µM, OCI-C5x cells, without rucaparib",143% (inactive)
same,viability,"[16]; at 0.0195 µM, OCI-P5x cells, with rucaparib 20 µM, 100% = cells with rucaparib alone",112% (inactive)
same,viability,"[16]; at 0.0195 µM, OCI-P5x cells, without rucaparib",101% (inactive)
same,viability,"[16]; at 0.0781 µM, OCI-C5x cells, with rucaparib 10 µM, 100% = cells with rucaparib alone",130% (inactive)
same,viability,"[16]; at 0.0781 µM, OCI-C5x cells, without rucaparib",147% (inactive)
same,viability,"[16]; at 0.0781 µM, OCI-P5x cells, with rucaparib 20 µM, 100% = cells with rucaparib alone",106% (inactive)
same,viability,"[16]; at 0.0781 µM, OCI-P5x cells, without rucaparib",94.4% (active)
same,viability,"[16]; at 0.313 µM, OCI-C5x cells, with rucaparib 10 µM, 100% = cells with rucaparib alone",130% (inactive)
same,viability,"[16]; at 0.313 µM, OCI-C5x cells, without rucaparib",146% (inactive)
same,viability,"[16]; at 0.313 µM, OCI-P5x cells, with rucaparib 20 µM, 100% = cells with rucaparib alone",105% (inactive)
same,viability,"[16]; at 0.313 µM, OCI-P5x cells, without rucaparib",102% (inactive)
same,viability,"[16]; at 1.25 µM, OCI-C5x cells, with rucaparib 10 µM, 100% = cells with rucaparib alone",146% (inactive)
same,viability,"[16]; at 1.25 µM, OCI-C5x cells, without rucaparib",153% (inactive)
same,viability,"[16]; at 1.25 µM, OCI-P5x cells, with rucaparib 20 µM, 100% = cells with rucaparib alone",114% (inactive)
same,viability,"[16]; at 1.25 µM, OCI-P5x cells, without rucaparib",92.1% (active)
same,viability,"[16]; at 5 µM, OCI-C5x cells, with rucaparib 10 µM, 100% = cells with rucaparib alone",198% (inactive)
same,viability,"[16]; at 5 µM, OCI-C5x cells, without rucaparib",187% (inactive)
same,viability,"[16]; at 5 µM, OCI-P5x cells, with rucaparib 20 µM, 100% = cells with rucaparib alone",102% (inactive)
same,viability,"[16]; at 5 µM, OCI-P5x cells, without rucaparib",93.9% (active)
same,z-score,[17],-0.03 (inactive)
Cn1cc(/C=C2\C(=O)Nc3cccnc32)c2ccccc21,liver cell % of control,[1],210%
same,parasite % of control,[1],18.2% (inactive)
same,percent of negative control (+Dex),[2],92.5% (inactive)
same,z-score,[2],0.27
same,z-score,[3],0.915 (inactive)
same,z-score,[4],5.16 (inactive)
same,EGFP object count,[5],4
same,EGFP/DsRed ratio,[5],0.0768 (inactive)
same,fraction signal,[6],-0.0095 (inactive)
same,AC50,[7],8.33 µM (active)
same,outcome,[9],inactive
same,outcome,[10],inactive
same,AC50,[11],9.34 µM (active)
same,outcome,[12],inactive
same,outcome,[13],inactive
same,z-score,[15]; [19],0.351 (inactive)
same,z-score,[15]; [20],-0.515
Cn1cc(C2=C(c3c4n(c5ccccc35)CCC(CN)C4)C(=O)NC2=O)c2ccccc21 (centres undefined),liver cell % of control,[1],84.3%
same,parasite % of control,[1],50.7% (inactive)
same,percent of negative control (+Dex),[2],89.5% (inactive)
same,z-score,[2],-0.37
same,EGFP object count,[5],2
same,EGFP/DsRed ratio,[5],0.0193 (inactive)
same,fraction signal,[6],-0.001 (inactive)
same,AC50,[9],13.2 µM (active)
same,AC50,[10],18.7 µM (active)
same,outcome,[11],inactive
same,AC50,[12],23.5 µM (active)
same,outcome,[18],inactive
same,outcome,[13],inactive
